PubChem BioAssay AID2563 (Broad Institute, 2010)
The campaign covered roughly 290,000 compounds. About 800 (0.28%) were called active.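 Rule for the calls: active = fall in fluorescence gain of 50% or more versus controls, with final raw signal at or below 3038400; inconclusive = same 50% fall but final raw signal above 3038400; inactive = fall in fluorescence gain under 50%.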 This excerpt belongs to a sample that is enriched for actives.

biological target: CAAX prenyl protease 2 (Saccharomyces cerevisiae (strain ATCC 204508 / S288c)) (UniProt Q03530); assay: blockers of Rce1 CaaX peptide cleavage – biochemical, fluorescence, cell-free homogeneous, primary screen (AID 2563); details: yeast membranes, quenched prenylated peptide cleavage fluorescence
Sequence (Q03530 whole entry, looked up): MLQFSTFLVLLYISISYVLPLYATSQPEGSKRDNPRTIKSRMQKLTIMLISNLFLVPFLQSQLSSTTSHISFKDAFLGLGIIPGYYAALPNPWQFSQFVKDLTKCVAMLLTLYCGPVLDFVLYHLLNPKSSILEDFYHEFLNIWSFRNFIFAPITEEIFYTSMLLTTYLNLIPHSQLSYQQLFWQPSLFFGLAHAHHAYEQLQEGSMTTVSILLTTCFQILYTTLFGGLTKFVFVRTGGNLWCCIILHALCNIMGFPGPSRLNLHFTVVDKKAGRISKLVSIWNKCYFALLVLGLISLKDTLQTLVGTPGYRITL

| Structure (SMILES) | outcome |
| --- | --- |
| CC(C)CN(C(=O)COC(=O)c1ccc2ccccc2c1)c1c(N)n(Cc2ccccc2)c(=O)[nH]c1=O | inactive |
| COc1ccc(NS(=O)(=O)c2ccc(C)c(C(=O)NCC(c3cccs3)N3CCOCC3)c2)cc1 (stereo unspecified) | inactive |
| CN(C)c1ccc(C2Nc3ccccc3C(=O)N2NS(=O)(=O)c2ccccc2)cc1 (stereo unspecified) | inactive |
| CC(=O)NN1C(=O)c2ccccc2NC1c1ccccc1 (stereo unspecified) | active |
| CCOC(=O)NN1C(=O)c2ccccc2NC1c1cccc(O)c1 (stereo unspecified) | inactive |
| COCCn1c(SC(C)C(=O)NC2CC2)nnc1-c1cccc(C)c1 (stereo unspecified) | inactive |
| CC(C)(C)S(=O)(=O)c1ccccc1-c1noc(-c2ccccc2)c1C(N)=O | inactive |
| CCn1c(SC(C)C(=O)Nc2ccc(N3CCOCC3)cc2)nnc1-c1ccco1 (stereo unspecified) | inactive |
| Cc1ccc(C(=O)N/N=C/c2cccc3ccccc23)cn1 | inactive |
| CCCCCN(C(=O)CCC(=O)OCC(=O)NC1CCC(C)CC1)c1c(N)n(CCCC)c(=O)[nH]c1=O (stereo unspecified) | inactive |
| COc1ccc(C)cc1S(=O)(=O)Nc1cc2c3c(c1)CCC(=O)N3CCC2 | inactive |
| CCCc1cc(=O)[nH]c(SCC(=O)c2c(N)n(CC(C)C)c(=O)n(C)c2=O)n1 | inactive |
| O=C(CN1C(=O)NC2(CCCC2)C1=O)OCCOc1ccc(F)cc1 | inactive |
| CCN1CCN(c2ccc(S(=O)(=O)N3CCCCC3)cc2NC(=O)c2cccc(NC(C)=O)c2)CC1 | inactive |
| Cc1onc(-c2ccccc2Cl)c1C(=O)N(Cc1ccc(N(C)C)cc1)C(C)C | inactive |
| CCc1noc(C)c1C(=O)Nc1nc2ccc(OC)cc2s1 | inactive |
| COC(C[C@@H](O)C[C@H](O)[C@H](C)OCc1ccccc1)OC | active |
| COC(C[C@H](O)CC(=O)[C@@H](C)OCc1ccccc1)OC | inactive |
| COC(C[C@@H](O)C[C@@H](O)[C@H](C)OCc1ccccc1)OC | inactive |
| Cc1ccc2nnn(Cc3cccc(C(C)(C)C)c3O)c2c1 | inactive |
| Cc1ccc2nc(NC(=O)CSc3nc(=O)n(CCCN(C)C)c4c3CCC4)sc2c1 | inactive |
| O=C(NCC(=O)N1CCCC(C(F)(F)F)C1)c1ccccc1F (stereo unspecified) | inactive |
| Cc1nc(N2CCOCC2)c2c(C)c(C(=O)Nc3ccc(C(F)(F)F)cc3)sc2n1 | active |
| Cc1nc(N2CCN(c3ccccn3)CC2)c2c(C)c(C(=O)Nc3ccc(F)c(Cl)c3)sc2n1 | inactive |
| Cc1nc(N2CCN(c3ccccn3)CC2)c2c(C)c(C(=O)Nc3ccc(F)cc3)sc2n1 | inactive |
| Cc1c(C)n2c(SCC(=O)N3CCCC3)nnc2[nH]c1=O | inactive |

| Structure (SMILES) | outcome |
| --- | --- |
| Cc1cc(/C=N/n2cnnc2)c(C)n1-c1ccc2ncccc2c1 | inactive |
| Cc1nn(C)cc1C(=O)c1ccccc1 | inactive |
| Cc1cccc([C@@H]2[C@@H]3C(=O)N(Cc4ccccc4)C(=O)[C@@H]3[C@]3(Cc4ccc(Cl)cc4)C(=O)N(c4cccc(Cl)c4)C(=O)N23)c1 | inactive |
| C=CCNC(=O)C1CC2c3ccccc3C1c1ccccc12 (stereo unspecified) | inactive |
| CC(=O)c1c(C)oc2ccc(NS(=O)(=O)c3ccc(C(=O)O)cc3)cc12 | active |
| COc1ccc(S(=O)(=O)Nc2ccc3oc(C)c(C(C)=O)c3c2)cc1 | inactive |
| CC(=O)c1c(C)oc2ccc(NS(=O)(=O)c3ccccc3)cc12 | inactive |
| COc1ccccc1CNC(=O)COn1nnc2ccc(S(=O)(=O)N3CCOCC3)cc21 | inactive |
| CCc1cccc(NC(=O)COC(=O)C2CCN(c3ccc(C(F)(F)F)cn3)CC2)c1 | inactive |
| O=C(NCC(c1cccs1)N1CCOCC1)c1cc(Cl)ccc1[N+](=O)[O-] (stereo unspecified) | inactive |
| Cc1ccc(S(=O)(=O)N2CCC(C(=O)NCCC3=CCCCC3)CC2)cc1C | inactive |
| O=C(CCC(=O)c1cccs1)Nc1nc2ccccc2s1 | inactive |
| CC12CCC(=O)N1C(C(=O)Nc1ccc(F)c(F)c1F)CS2 (stereo unspecified) | inactive |
| COc1cc2ccccc2cc1C(=O)N1CCOCC1 | inactive |
| COc1ccc(S(=O)(=O)NCc2cccnc2)cc1NC(=O)c1ccc(C)cc1 | inactive |
| COc1ccc(/C=N/NC(=O)c2ccccc2)cc1OS(=O)(=O)c1ccccc1 | inactive |
| COc1ccc(/C=N/NC(=O)c2ccc(Cl)cc2)cc1COC(C)=O | active |
| COc1cccc(OCc2cc(/C=N/NC(=O)c3nc(Cl)c(Cl)c(N)c3Cl)ccc2OC)c1 | inactive |
| CCOC(=O)N1CCN(C(=O)c2ccccc2SCC(=O)NCC2CCCCC2)CC1 | inactive |
| COc1ccccc1C(CNC(=O)c1cccc(NS(=O)(=O)c2ccc(Br)cc2)c1)N(C)C (stereo unspecified) | inactive |
| CCOc1ccc(CCNC(=O)CN2C(=O)NC3(CCc4ccccc43)C2=O)cc1OCC (stereo unspecified) | inactive |
| COc1ccccc1NC(=O)C(C)OC(=O)c1ccc(-n2cnnn2)cc1 (stereo unspecified) | inactive |
| COc1ccc(C(=NN)c2ccc(OC)cc2)cc1 | inactive |
| CCCCn1c(N)c(N(Cc2ccccc2OC)C(=O)COc2cc(C)ccc2Cl)c(=O)[nH]c1=O | inactive |
| COc1ccc(NC(=O)CN(C)C(=O)c2n[nH]c3ccccc23)cc1 | inactive |
